Results filed as inconclusive are left out. Active and inactive are the calls of the source. Calls follow the shape of the dose curve; as a rule, active = well fitted curve in the direction sought with a large enough effect; inconclusive = small, poorly fitted or top-dose-only effect, or another doubt; inactive = no such curve, though single readings can be large; an effect the other way counts as inactive or inconclusive.

Experimental findings from PubChem BioAssay (NCATS) are described below.

The nature of one assay: qHTS assay to identify small molecule inhibitors of chordoma cells - UCH-2 (AID 1259356). Conditions: UCH-2 chordoma viability, CellTiter-Glo ATP luminescence, 48 h; series mostly up to 46.1 µM. (In qHTS, concentration-response curves come from the screen itself.)
In the case of `O=C(CN1CCNCC1)NC1CCCCC1`, the compound was classed as inactive. Turning to `CCOC(=O)[C@H](CCc1ccccc1)N[C@@H](C)C(=O)N1Cc2cc(OC)c(OC)cc2C[C@H]1C(=O)O`, the compound was called inactive. On the same count and under the same terms, the value for `O=C(O)Cc1cn(-c2ccccc2)nc1-c1ccc(Cl)cc1` was “inactive”; that for `Cc1ccc2c(c1)c1c3n2CCNC3CCC1` (configuration not stated) was “inactive”. Same read-out and setting: then `Nc1ccncc1N`, with “inactive”; and `CC(CN(C)C)C(C)(O)Cc1ccc(Cl)cc1` (configuration not stated), with “inactive”. For the compound `Cc1ccc(C(C)C)c(O)c1`, the compound was called inactive. The same measure, in the same setting: the value for `O=C(O)c1ccccc1OP(=O)(O)O` was “inactive”. For `C=CCNC(N)=S`, the outcome was inactive. Same read-out and setting: then `COc1ccc(NS(=O)(=O)c2ccc(N)cc2)nn1`, with “inactive”.

A further assay is described as follows: P-glycoprotein substrates identified in KB-8-5-11 adenocarcinoma cell line, qHTS therapeutic library screen (AID 1346987). Also: nearly all actives have a fitted effect of over 65% in size. Conditions: KB-8-5-11 (P-gp overexpressing) viability, CellTiter-Glo, 72 h; series mostly up to 44.5 µM. Summed up:
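Luminescence from CellTiter-Glo, read 5 min after addition, quantified survival of KB-8-5-11 (P-gp-overexpressing) cells exposed to compounds for 72 h. AC50 was derived from concentration-response curves.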
On to `O=C(CN1CCNCC1)NC1CCCCC1`, for which the call was inactive. The same measure, in the same setting: the value for `C[n+]1ccccc1/C=N/O` was “inactive”. Regarding `CCN(CC)CCc1nc(-c2ccccc2)no1`, the compound was called inactive. Still for that read-out and setting: then `C1CCN2C[C@@H]3C[C@@H](CN4CCCC[C@@H]34)[C@H]2C1`, with “inactive”; and `CCN(CC)CC1CCCCN1CC(=O)N1c2ccccc2C(=O)Nc2cccnc21` (configuration not stated), with “inactive”. As for `CN1CCN(C(=O)C2CCCCC2)CC1`, the compound was called inactive.

As for `COCC(=O)Nc1c(I)c(C(=O)NCC(O)CO)c(I)c(C(=O)N(C)CC(O)CO)c1I` (configuration not stated), the outcome was inactive. On the same count and under the same terms, the value for `CN(C(=O)c1c(O)c2ccccc2n(C)c1=O)c1ccccc1` was “inactive”; that for `CC(=O)SC[C@@H](Cc1ccccc1)C(=O)NCC(=O)OCc1ccccc1` was “inactive”; that for `C/C=C/C(=O)N(CC)c1ccccc1C` was “inactive”. The same measure, in the same setting: the value for `Cc1ccsc1C(=CCCN1CCC[C@@H](C(=O)O)C1)c1sccc1C` was “inactive”; that for `C[C@@H](c1ncncc1F)C(O)(Cn1cncn1)c1ccc(F)cc1F` (some centres not stated) was “inactive”; that for `Cc1c(N(C)C)c(=O)n(-c2ccccc2)n1C` was “inactive”. Still for that read-out and setting: then `CCOC(=O)[C@H](CCc1ccccc1)N[C@@H](C)C(=O)N1Cc2cc(OC)c(OC)cc2C[C@H]1C(=O)O`, with “inactive”; and `COC(=O)c1cccnc1`, with “inactive”. As to `O=C(O)Cc1cn(-c2ccccc2)nc1-c1ccc(Cl)cc1`, the result was inactive.

With `CCOc1ccc(C(=O)OCCN(CC)CC)cc1`, the result was inactive.

In the case of `Cc1cc(O)cc(C)c1Cl`, the call was inactive. On the same count and under the same terms, then `CN1C(C)(C)CCCC1(C)C`, with “inactive”; and `Cc1ccc2c(c1)c1c3n2CCNC3CCC1` (configuration not stated), with “inactive”; and `CCCOC(=O)c1ccc(N)cc1`, with “inactive”. On the same count and under the same terms, the value for `O=C(NCC(O)CO)c1c(I)c(C(=O)NCC(O)CO)c(I)c(N(CCO)C(=O)CO)c1I` (configuration not stated) was “inactive”. Still for that read-out and setting: the value for `Cn1c(=O)c2c(ncn2CCO)n(C)c1=O` was “inactive”.

With `NNC(=O)CP(=O)(c1ccccc1)c1ccccc1`, the compound was classed as inactive. Consider `Nc1ccncc1N`, for which the compound was called inactive. Still for that read-out and setting: then `CC(CN(C)C)C(C)(O)Cc1ccc(Cl)cc1` (configuration not stated), with “inactive”; and `O=C(O)[C@@H]1[C@H]2C[C@H]3c4[nH]c5ccccc5c4CCN3C[C@@H]2CC[C@@H]1O`, with “inactive”. Same read-out and setting: the value for `Cn1cc(C(=O)[C@@H]2CCc3nc[nH]c3C2)c2ccccc21` was “inactive”. With `Cc1c(Cn2ccnc2)c2ccccc2n1CCC(=O)O`, the outcome was inactive. On the same count and under the same terms, the value for `Cc1ccc(C(C)C)c(O)c1` was “inactive”; that for `O=C(O)c1ccccc1OP(=O)(O)O` was “inactive”. Same read-out and setting: the value for `C=CCNC(N)=S` was “inactive”; that for `CC1(C)S[C@@H]2[C@H](NC(=O)C(C(=O)O)c3ccccc3)C(=O)N2[C@H]1C(=O)O` (some centres not stated) was “inactive”.

For the compound `OCC(O)CS` (configuration not stated), the call was inactive.

Turning to `CN1CC(=O)NC1=N`, the compound was called inactive. The same measure, in the same setting: then `NC(=O)c1ccc([N+](=O)[O-])cc1Cl`, with “inactive”; and `COc1ccc(NS(=O)(=O)c2ccc(N)cc2)nn1`, with “inactive”.
